The full list was thinned out, with the strongest signals kept by preference.
Experiments:
Assay in all cases: glycan array binding signal (z-score within array); higher = stronger binding
Conditions in all cases: glycan notation: IUPAC condensed, linker removed
[1] = target: Fuc(a1-2)Gal(b1-3)GalNAc(b1-3)Gal(a1-4)Gal(b1-4)Glc
Summary of the method: (§1)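 Negative Z-scores can be read as non-binding. The Z-score is calculated within each array and then averaged across arrays of one protein sequence at different concentrations or buffers and across linkers. Arrays, 3228 in all, were curated from the Consortium for Functional Glycomics database and kept only where the protein sequence was available.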

[2] = target: Fuc(a1-2)Gal(b1-4)GlcNAc(b1-2)Man
Summary of the method: as §1

[3] = target: Fuc(a1-2)Gal(b1-4)[Fuc(a1-3)]GlcNAc(b1-2)Man(a1-3)[Fuc(a1-2)Gal(b1-4)[Fuc(a1-3)]GlcNAc(b1-2)Man(a1-6)]Man(b1-4)GlcNAc(b1-4)[Fuc(a1-6)]GlcNAc
Summary of the method: as §1

[4] = target: Fuc(a1-2)Gal3S(b1-4)GlcNAc
Summary of the method: as §1

[5] = target: Fuc(a1-2)[Gal(a1-3)]Gal(b1-4)[Fuc(a1-3)]GlcNAc
Summary of the method: as §1

[6] = target: Fuc(a1-2)[GalNAc(a1-3)]Gal(b1-3)GlcNAc
Summary of the method: as §1

[7] = target: Fuc(a1-2)[GalNAc(a1-3)]Gal(b1-4)GlcNAc
Summary of the method: as §1

[8] = target: Fuc(a1-2)[GalNAc(a1-3)]Gal(b1-4)GlcNAc(b1-2)Man(a1-3)[Fuc(a1-2)[GalNAc(a1-3)]Gal(b1-4)GlcNAc(b1-2)Man(a1-6)]Man(b1-4)GlcNAc(b1-4)GlcNAc
Summary of the method: as §1

[9] = target: Fuc(a1-2)[GalNAc(a1-3)]Gal(b1-4)GlcNAc(b1-3)[Fuc(a1-2)[GalNAc(a1-3)]Gal(b1-4)GlcNAc(b1-6)]GalNAc
Summary of the method: as §1

[10] = target: Fuc(a1-2)[GalNAc(a1-3)]Gal(b1-4)GlcNAc(b1-6)GalNAc
Summary of the method: as §1

[11] = target: Fuc(a1-3)[Gal3S(b1-4)]GlcNAc6S
Summary of the method: as §1

[12] = target: Gal(a1-2)Gal
Summary of the method: as §1

[13] = target: Gal(a1-3)Gal
Summary of the method: as §1

[14] = target: Gal(a1-3)Gal(b1-3)GlcNAc(b1-3)GalNAc
Summary of the method: as §1

[15] = target: Gal(a1-3)Gal(b1-4)[Fuc(a1-3)]GlcNAc(b1-2)Man(a1-3)[Gal(a1-3)Gal(b1-4)[Fuc(a1-3)]GlcNAc(b1-2)Man(a1-6)]Man(b1-4)GlcNAc(b1-4)GlcNAc
Summary of the method: as §1

[16] = target: Gal(a1-4)GlcNAc
Summary of the method: as §1

[17] = target: Gal(b1-3)GlcNAc(b1-6)[Gal(b1-3)]GalNAc
Summary of the method: as §1

[18] = target: Gal(b1-3)[Fuc(a1-4)]GlcNAc(b1-2)Man(a1-3)[Gal(b1-3)[Fuc(a1-4)]GlcNAc(b1-2)Man(a1-6)]Man(b1-4)GlcNAc(b1-4)[Fuc(a1-6)]GlcNAc
Summary of the method: as §1

[19] = target: Gal(b1-4)GlcNAc(b1-3)Gal(b1-4)GlcNAc
Summary of the method: as §1

[20] = target: Gal(b1-4)GlcNAc(b1-3)Gal(b1-4)GlcNAc(b1-2)Man(a1-3)[Gal(b1-4)GlcNAc(b1-3)Gal(b1-4)GlcNAc(b1-2)Man(a1-6)]Man(b1-4)GlcNAc(b1-4)GlcNAc
Summary of the method: as §1

[21] = target: Gal3S(b1-4)Glc
Summary of the method: as §1

[22] = target: Gal3S(b1-4)Glc6S
Summary of the method: as §1

[23] = target: Gal6P(b1-4)GlcNAc
Summary of the method: as §1

[24] = target: Gal6S(b1-3)GlcNAc6S
Summary of the method: as §1

[25] = target: GalNAc(b1-4)GlcNAc
Summary of the method: as §1

[26] = target: GalNAc(b1-6)GalNAc
Summary of the method: as §1

[27] = target: GalNAc3S(b1-4)[Fuc(a1-3)]GlcNAc
Summary of the method: as §1

[28] = target: GalNAc6S(b1-4)GlcNAc
Summary of the method: as §1

[29] = target: GlcA(b1-3)Gal
Summary of the method: as §1

[30] = target: GlcNAc(b1-2)[GlcNAc(b1-4)]Man(a1-3)[GlcNAc(b1-4)][GlcNAc(b1-2)[GlcNAc(b1-6)]Man(a1-6)]Man(b1-4)GlcNAc(b1-4)GlcNAc
Summary of the method: as §1

[31] = target: Kdn(a2-3)Gal(b1-3)GalNAc
Summary of the method: as §1

[32] = target: Man(a1-2)Man(a1-6)[Man(a1-3)]Man(a1-6)[Man(a1-2)Man(a1-2)Man(a1-3)]Man(b1-4)GlcNAc(b1-4)GlcNAc
Summary of the method: as §1

[33] = target: Neu5Ac(a2-3)Gal(b1-3)GalNAc6S
Summary of the method: as §1

[34] = target: Neu5Ac(a2-3)Gal(b1-3)GlcNAc(b1-3)GalNAc
Summary of the method: as §1

[35] = target: Neu5Ac(a2-3)Gal(b1-4)GlcNAc(b1-2)Man(a1-3)[GlcNAc(b1-4)][Neu5Ac(a2-3)Gal(b1-4)GlcNAc(b1-2)Man(a1-6)]Man(b1-4)GlcNAc(b1-4)GlcNAc
Summary of the method: as §1

[36] = target: Neu5Ac(a2-3)Gal(b1-4)GlcNAc(b1-2)[Neu5Ac(a2-3)Gal(b1-4)GlcNAc(b1-6)]Man(a1-6)[Neu5Ac(a2-3)Gal(b1-4)GlcNAc(b1-2)Man(a1-3)][GlcNAc(b1-4)]Man(b1-4)GlcNAc(b1-4)GlcNAc
Summary of the method: as §1

[37] = target: Neu5Ac(a2-3)Gal(b1-4)GlcNAc(b1-3)Gal(b1-3)GlcNAc
Summary of the method: as §1

[38] = target: Neu5Ac(a2-3)[GalNAc(b1-4)]Gal(b1-4)GlcNAc(b1-3)GalNAc
Summary of the method: as §1

[39] = target: Neu5Ac(a2-6)Gal(b1-4)GlcNAc(b1-2)Man(a1-3)[GlcNAc(b1-2)Man(a1-6)]Man(b1-4)GlcNAc(b1-4)GlcNAc
Summary of the method: as §1

[40] = target: Neu5Ac(a2-6)Gal(b1-4)GlcNAc(b1-2)Man(a1-3)[Neu5Ac(a2-6)Gal(b1-4)GlcNAc(b1-2)Man(a1-6)]Man(b1-4)GlcNAc(b1-4)[Fuc(a1-6)]GlcNAc
Summary of the method: as §1

[41] = target: Neu5Ac(a2-6)GalNAc
Summary of the method: as §1

[42] = target: Neu5Ac(a2-8)Neu5Ac(a2-3)Gal(b1-4)Glc
Summary of the method: as §1

[43] = target: Neu5Gc(a2-3)Gal(b1-4)Glc
Summary of the method: as §1

B1: Mnn9-2N3 (Aspergillus fumigatus) (protein)
chain: MAVARRMRRTNPITLLLAAILAIGFFIFVLSPSTTSASPVKAGSASSSSTSQQRREDNAAENPLSPPTKPFFKSQPVRHDGQQAPPPVVQYNLNQLSSTSTSAANGERILILTPMARFVPEYWDNVVKLTYPHELISIGFIIPKNKEGNAALAALEAAIAKTQSGPIDKRFASISILRQDFEPPLQSQDEKERHKISNQKARRESMSRARNSLLFTTLGPATAWVLWLDADIVETPPTLIQDLTAHDHPVLVPNCYQRYYNSEKKKMDVRPYDYNSWIDSSTAQSMAAEMGPDEILLEGYAEMPTYRTLMAHLADTANPNPKKVIELDGVGGTALMVKAEVHRDGAMFPAFPFYHLVETEGFAKMAKRLGYSVYGLPDYFVSRNFFFFFFFFFFG
glycan array binding signal (z-score) [1]: -0.365 | glycan array binding signal (z-score) [2]: -1.25 | glycan array binding signal (z-score) [3]: 3.21 | glycan array binding signal (z-score) [4]: 1.83 | glycan array binding signal (z-score) [5]: -0.761 | glycan array binding signal (z-score) [6]: -1.58 | glycan array binding signal (z-score) [7]: 0.402 | glycan array binding signal (z-score) [8]: 0.31 | glycan array binding signal (z-score) [9]: -0.67 | glycan array binding signal (z-score) [10]: 2.39 | glycan array binding signal (z-score) [11]: 3.29 | glycan array binding signal (z-score) [12]: 3.25 | glycan array binding signal (z-score) [13]: -0.434 | glycan array binding signal (z-score) [14]: -0.015 | glycan array binding signal (z-score) [15]: 2.41 | glycan array binding signal (z-score) [16]: 2.75 | glycan array binding signal (z-score) [17]: -0.321 | glycan array binding signal (z-score) [18]: -0.841 | glycan array binding signal (z-score) [19]: -0.099 | glycan array binding signal (z-score) [20]: 3.03 | glycan array binding signal (z-score) [21]: 3.44 | glycan array binding signal (z-score) [22]: 1.42 | glycan array binding signal (z-score) [23]: 2.57 | glycan array binding signal (z-score) [24]: 2.52 | glycan array binding signal (z-score) [25]: -0.366 | glycan array binding signal (z-score) [26]: -0.275 | glycan array binding signal (z-score) [27]: -0.385 | glycan array binding signal (z-score) [28]: -0.802 | glycan array binding signal (z-score) [29]: 0.326 | glycan array binding signal (z-score) [30]: -0.559 | glycan array binding signal (z-score) [31]: -2.43 | glycan array binding signal (z-score) [32]: -0.789 | glycan array binding signal (z-score) [33]: 2.97 | glycan array binding signal (z-score) [34]: -0.456 | glycan array binding signal (z-score) [35]: -1.34 | glycan array binding signal (z-score) [36]: -0.217 | glycan array binding signal (z-score) [37]: 0.123 | glycan array binding signal (z-score) [38]: -2.19 | glycan array binding signal (z-score) [39]: -1.47 | glycan array binding signal (z-score) [40]: 0.808 | glycan array binding signal (z-score) [41]: 2.59 | glycan array binding signal (z-score) [42]: 2.12 | glycan array binding signal (z-score) [43]: -0.055

Reference: the supplement of paper PMC8728848
